# Screens: PubChem BioAssay, The Scripps Research Institute Molecular Screening Center
# LYPLA2 inh – LYPLA2 inhibitors, primary screen, counter-screen for PME1 inhibitor project, biochemical, fluorescence polarization, FP-Rh probe ABPP. Acyl-protein thioesterase 2 (Homo sapiens), O95372. recombinant LYPLA2. inhibition, % at 5.9 µM. actives 0.38% (n = 320,000);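 active = inhibition above the screen-wide mean plus 3 SD, limit set per campaign, cut at about 26% in these data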;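 note: 0% = LYPLA2 with DMSO and 100% = wells lacking LYPLA2 enzyme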
# EBNA-1 inhibitor – EBNA-1 DNA-binding inhibitors, primary screen, biochemical, fluorescence polarization; inhibition, % at 14.8 µM; actives 0.34% (n = 300,000); in the data active = inhibition above about 28%
# LYPLA1 inh – LYPLA1 inhibitors, primary screen, counter-screen for PME1 inhibitor project, biochemical, fluorescence polarization, FP-Rh probe ABPP | Acyl-protein thioesterase 1 (Homo sapiens), O75608 | recombinant LYPLA1 | inhibition, % at 5.9 µM | actives 0.16% (n = 320,000);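 active = inhibition above the mean of all tested compounds plus 3 SD, set per campaign, cut at about 14% in these data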;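 note: inhibitors block serine hydrolase probe labeling of LYPLA1 so polarization falls; 0% = enzyme with DMSO and 100% = wells lacking LYPLA1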
# PREPL inh – PREPL enzyme inhibitors, primary screen, biochemical, fluorescence polarization. recombinant PREPL, fluorescence polarization activity-based probe. inhibition, % at 5.96 µM. actives 0.68% (n = 320,000); in the data active = inhibition above about 43%;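 note: 0% = enzyme with DMSO and 100% = wells lacking enzyme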
# ZTA DNA inh – blocks Epstein-Barr virus ZTA, an EBNA-1 counter-screen | inhibition, % at 11 µM | actives 0.15% (n = 320,000) | AID 2234 | ZTA-DNA binding, fluorescence polarization; in the data active = inhibition above about 33%
# Target sequence (P03206 whole entry, looked up): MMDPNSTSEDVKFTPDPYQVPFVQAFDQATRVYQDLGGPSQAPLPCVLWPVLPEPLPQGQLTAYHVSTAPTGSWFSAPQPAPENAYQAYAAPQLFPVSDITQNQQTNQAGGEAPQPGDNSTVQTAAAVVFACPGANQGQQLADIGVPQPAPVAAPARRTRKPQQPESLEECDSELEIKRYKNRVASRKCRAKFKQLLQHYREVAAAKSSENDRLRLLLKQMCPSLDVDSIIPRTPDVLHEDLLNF
# LYPLA1 confirm – LYPLA1 inhibitors, retest, confirmation, counter-screen for PME1 inhibitor project, biochemical, fluorescence polarization, FP-Rh probe ABPP | shares compounds with LYPLA1 inh | recombinant LYPLA1 | inhibition, % at 5.9 µM | actives 69% (n = 480) | AID 2233, 2010;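 active = mean inhibition across replicates above the hit cutoff set in the primary screen, cut at about 15% in these data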;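 note: loss of FP-Rh probe labeling of LYPLA1 seen as lower polarization; 0% = LYPLA1 with DMSO and 100% = wells lacking LYPLA1 enzyme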
# Active calls of the source: *; · = no result shown. Most compounds without a hit are left out; they make up all but 1.3% or so of the library.
SMILES,LYPLA2 inh,EBNA-1 inhibitor,LYPLA1 inh,PREPL inh,ZTA DNA inh,LYPLA1 confirm
COc1ccc(N2CCN(S(=O)(=O)c3cnc[nH]3)CC2)cc1,-1.1,7.3,2.2,12.0,-0.9,·
Cc1ccc(C)c(CSc2ccc3nnc(-c4ccccn4)n3n2)c1,8.5,-14.3,4.1,19.7,-16.5,·
NC(=O)c1cc(S(=O)(=O)NCc2cccc(Br)c2)cs1,2.0,-5.1,15.0*,-0.4,12.2,-4.7
Cc1nc(S/C(=C/c2ccc(-c3ccc(Cl)cc3)o2)C(=O)O)n[nH]1,3.4,2.8,20.2*,1.1,4.3,19.0*
Cc1nc(S/C(=C/c2ccc(-c3cc(Cl)ccc3C)o2)C(=O)O)n[nH]1,14.6,8.7,25.8*,15.5,6.9,27.6*
CNS(=O)(=O)c1cccc(C(=O)NCC(C)(C)N2CCCCC2)c1,8.6,-2.2,6.7,-2.4,0.6,·
CCOC(=O)C1CCN(S(=O)(=O)c2ccc3c(c2)CC(C)N3C(=O)C2CCC2)CC1 (stereo not drawn),2.7,-4.5,16.0*,7.2,7.7,23.6*
CCN(C(=O)CSc1nc2ccccc2c(=O)n1-c1cccc(C)c1)C1CCS(=O)(=O)C1 (stereo not drawn),-0.1,-2.3,-1.1,-4.2,4.1,·
O=C(NC1CCCC1)C(c1ccncc1)N(CC1CCCO1)C(=O)Cn1nnc(-c2cccs2)n1 (stereo not drawn),-12.7,-3.2,-5.1,9.0,9.3,·
COc1ccc(OC(=O)COc2ccc(Cl)cc2)cc1,-8.1,3.6,-3.7,9.7,1.5,·
COC(=O)C1(CC2CC(c3cccc(Br)c3)=NO2)CCN(C(=O)OC(C)(C)C)CC1 (stereo not drawn),4.5,8.7,23.5*,-4.9,-27.4,30.8*
COCCn1c(=NC(=O)c2ccc(S(=O)(=O)N3CCOCC3)cc2)sc2cc(S(N)(=O)=O)ccc21,14.9,-0.2,17.3*,-6.9,-5.5,27.2*
O=C(Nc1nnc(-c2ccccc2)s1)c1ccc(F)cc1,0.9,5.0,0.5,-1.5,0.2,·
O=c1ccc2ccc(Oc3ccc([N+](=O)[O-])cc3[N+](=O)[O-])cc2o1,58.3*,-3.4,39.7*,11.7,2.9,40.2*
O=C(CCC1CCCN(C(=O)c2ccsc2)C1)NCc1ccc(F)c(F)c1 (stereo not drawn),4.3,-0.4,5.8,9.2,-13.4,·
COc1cc(CO)ccc1Oc1nc2ccccc2n2cnnc12,0.0,0.8,-3.4,5.3,7.3,·
Cc1ccc(CNC(=O)C2CSC3(C)CCC(=O)N23)cc1 (stereo not drawn),·,·,·,3.5,·,·
Cc1cc(C)c2c(N)c(C(=O)Nc3nccs3)sc2n1,0.1,14.3,16.7*,3.8,-1.2,10.5
C=CCOc1cccc(C(=O)N2CCC(CCC(=O)NC3CC3)CC2)c1,6.3,-6.0,23.2*,-0.9,14.1,3.6
Cn1nc(C(C)(C)C)cc1C(=O)Sc1cccc(Br)c1,5.6,1.4,1.7,3.5,-6.4,·
CCOC(=O)c1c(C)[nH]c(C(=O)OCC(=O)Nc2sc(C(=O)N(C)C)c(C)c2C(=O)OCC)c1C,5.8,-14.1,47.3*,2.7,-8.0,73.5*
Cc1ccc(N(CC(=O)Nc2ccc(C)cn2)S(=O)(=O)c2c(C)nn(C)c2C)cc1,15.7,-2.6,15.9*,5.3,-7.6,2.5
O=C(CN(C(=O)c1csnn1)c1ccccc1F)NCc1ccccc1,4.1,-1.1,3.9,16.6,0.0,·
CCCCCCCCCCCCCCCC[n+]1ccc(/C=N/O)cc1,24.0,-7.8,14.9*,40.7,3.4,19.6*
O=C(COc1ccc(Cl)cc1Br)Nc1nnc(C2CC2)s1,-1.2,·,-0.5,1.0,0.4,·
COc1cccc(C(=O)N/N=C/c2ccc(OC3CSC3)cc2)c1,2.1,0.4,2.3,-4.5,-18.3,·
CCCCN(C(=O)c1cccc(N2C(=O)c3ccccc3C2=O)c1)c1c(N)n(CC(C)C)c(=O)[nH]c1=O,-10.7,·,-4.9,12.7,-4.5,·
Cc1cc2oc(=O)cc(CN3CCN(C/C=C/c4ccccc4)CC3)c2cc1O,17.5,-11.8,20.4*,1.9,-6.3,18.3*
COCCNC(=S)N1CCN(C(=O)C(=O)Nc2ccc(C(=O)OC)cc2)CC1,-3.5,7.9,-2.9,2.5,-6.3,·
